Screens deposited in PubChem BioAssay by National Center for Advancing Translational Sciences (NCATS).
Compounds with a hit are over-represented: about 1.9% of the library has one in this group of screens.
IL2 activator: IL-2 activation; IL-2 activation reporter assay, cell-based qHTS; stimulated with anti-CD3/CD4/CD28 beads; in transgenic mouse T cells; activation, % (series mostly up to about 46 µM); actives 0.065% (n = 360,000); AID 652025; in the data active means activation above about 50%; inconclusive means mostly about 30% to 49%; further: 0% is about no effect
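Unstimulated transgenic mouse T cells; 60-min compound exposure; bead-based TCR/CD4/CD28 stimulation; 18 h culture, 37 degrees C; dual fluorescence (EGFP, DsRed) plate cytometry.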
USP2a block: inhibitors of human ubiquitin-specific protease USP2a; actives 0.01% (n = 330,000); Potency, µM (top dose mostly 38.3 µM), inactives show at the highest dose activity change, negative = inhibition, most hits filed as inhibitors; O75604; USP2 core, Ub-CHOP2 coupled fluorogenic reporter, 485/531;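 further: potency means the concentration at half of the fitted maximal effect; plate controls were DMSO wells for no effect and full inhibition by NEM control for full effect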
Target sequence (O75604 whole entry, looked up): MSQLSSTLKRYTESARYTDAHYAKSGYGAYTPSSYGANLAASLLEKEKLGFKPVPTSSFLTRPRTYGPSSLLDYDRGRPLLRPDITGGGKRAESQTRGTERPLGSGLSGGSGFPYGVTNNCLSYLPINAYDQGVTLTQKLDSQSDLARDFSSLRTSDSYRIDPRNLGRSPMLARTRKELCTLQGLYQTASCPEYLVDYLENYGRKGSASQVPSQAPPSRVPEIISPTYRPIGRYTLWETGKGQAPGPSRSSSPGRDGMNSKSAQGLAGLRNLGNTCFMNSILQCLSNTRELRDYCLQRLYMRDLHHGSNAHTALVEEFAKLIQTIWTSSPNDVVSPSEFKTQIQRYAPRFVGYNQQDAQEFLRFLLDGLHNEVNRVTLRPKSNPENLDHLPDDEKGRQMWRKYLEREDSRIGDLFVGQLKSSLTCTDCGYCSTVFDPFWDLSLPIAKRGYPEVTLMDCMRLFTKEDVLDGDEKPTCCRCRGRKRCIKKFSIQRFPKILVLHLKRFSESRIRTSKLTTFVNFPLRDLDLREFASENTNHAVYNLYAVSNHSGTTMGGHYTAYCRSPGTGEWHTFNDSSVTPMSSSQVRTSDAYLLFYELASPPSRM
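USP2 core (10nM final) preincubated 30min RT with compound in 20mM Tris-HCl pH 8.0, 2mM CaCl2, 2mM beta-mercaptoethanol, 0.05% CHAPS; 25nM Ub-CHOP2 plus 25nM reporter substrate added, fluorescence (Ex485/Em531) read after 60min.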
PKM2 activator: PKM2 (human) enzyme activation. purified PKM2, Kinase-Glo ATP luminescence, activation; response scale: 0% is enzyme alone, no compound. Potency, µM (series often up to 57.5 µM), for inactives: at the highest dose activation, hits mostly activators. actives 0.34% (n = 260,000). P14618; further: potency means the concentration at half of the fitted maximal effect; on the % scale 0 is the no-effect control and ±100 the full control effect; nearly all actives have a fitted effect of over 55% in size
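Kinase-Glo luminescence reports ATP generated from ADP (0.1 mM) and PEP (0.5 mM) by purified hPK-M2 after 1 h at room temperature, pH 7.2 imidazole buffer; intermediate enzyme activity allows detecting inhibitors and activators.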
ClpP mod: qHTS Assay for Activators of ClpP; ATP-dependent Clp protease proteolytic subunit (Bacillus subtilis (strain 168)), P80244; purified B. subtilis ClpP, FRET peptide cleavage, 20 min; Potency, µM (top dose mostly 57.5 µM), inactives show at the top dose activity change, negative = active; actives 1.9% (n = 340,000); AID 651965, 2013; active means well fitted falling curve with a large enough effect; inconclusive means small, poorly fitted or top-dose-only effect; inactive means no such curve, though single readings can be large or run the other way; further: potency means the concentration at half of the fitted maximal effect; the source files actives as falling curves though it sought activators and does not explain the sign; nearly all actives have a fitted effect of over 65% in size
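ClpP 10 microg/mL final, pH 8 Tris/KCl buffer with BSA, glycerol, Tween-20; compound pinned in; FRET-FV substrate; RT 20 min; Ex320/Em430; ΔFRET vs ADEP 5.8 microM, DMSO, no enzyme.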
Integrin act MD: activators of alpha7 integrin expression for muscular dystrophy; alpha7betagal myoblasts, beta-gal FDG fluorescence, 48 h; Potency, µM (highest dose often 38.3 µM), inactives show at the highest dose activation, most hits filed as activators; actives 0.064% (n = 350,000); AID 624291;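 further: potency means the concentration at half of the fitted maximal effect; 100% = response of the positive control SU9516; nearly all actives have a fitted effect of over 60% in size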
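Alpha7betagal+/- myoblasts (passage 13) were plated 16-24 hr, then exposed to compounds (1:260 dilution of DMSO stock) for 48 hours at 37C. After MPER lysis, β-galactosidase reporter activity was read as FDG fluorescence (ex 480/em 540) after 30 minutes.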
Pin1 inh: blocks the human prolyl isomerase Pin1; Q13526; Pin1 FP peptide displacement, HiFluor488, 10 min; Potency, µM (series often up to 115 µM), for the others: at the highest dose activity, negative = inhibition, most hits filed as inhibitors; actives 0.009% (n = 390,000); active means well fitted inhibition curve with a large enough effect in the polarisation, with a control signal flat, not every such curve was filed as active; inconclusive means small, poorly fitted or top-dose-only effect, or effect the other way, or a change in a side signal; inactive means no such curve, though single readings can be large or run the other way; the % refers to the polarisation; further: potency means the concentration at half of the fitted maximal effect; on the % scale 0 is the no-effect control and ±100 the full control effect
Numbers without * were called inactive; ? = inconclusive; . = no result given; [ ] = another dose, or the depositor's remark. Unless noted, the call rests on the fitted dose curve; in most records, active means well fitted curve in the direction sought with a large enough effect; inconclusive means small, poorly fitted or top-dose-only effect, or another doubt; inactive means no such curve, though single readings can be large; an effect the other way counts as inactive or inconclusive.

SMILES	IL2 activator	USP2a block	PKM2 activator	ClpP mod	Integrin act MD	Pin1 inh
O=C(CCS(=O)(=O)c1nc(-c2cccs2)cc(C(F)(F)F)n1)Nc1cc(Br)ccc1O	.	.	.	4%	.	18%
O=C(CN1C(=O)C(=O)N(Cc2ccco2)C1=O)c1c[nH]c2ccccc12	3	-2%	-4%	-3%	-26%	-15%
C/C=C/C=C/C(=O)N1CC2(CC(c3cccc(NC(=O)CCCCC)c3)=NO2)C[C@H]1C(N)=O (stereo not given in full)	1	8%	7.9µM*	-2%	-7%	5%
COc1ccc(NC(=O)CSC2=C(C#N)C(c3ccco3)C(C(=O)Nc3nc4ccccc4s3)=C(C)N2)cc1 (stereo not given)	1	.	.	22µM*	-21%	45%
Cc1cccc(Oc2nc3ccccn3c(=O)c2/C=C(\C#N)C(=O)NC2CCS(=O)(=O)C2)c1 (stereo not given)	1	-2%	-1%	25µM*	-28%	0%
CCN1C(Br)=CCc2ccccc21	.	.	.	0%	.	.
COCCn1cc(C(=O)NCCCOC(C)C)c2c3ccccc3n(C)c2c1=O	0	0%	.	32µM*	-5%	-10%
CC(CC(=O)Nc1ccncc1)c1ccccc1 (stereo not given)	0	-1%	6%	-3%	4%	-8%
N=c1c(C(=O)NCc2ccc(F)cc2)cc2c(=O)n3ccccc3nc2n1CCCN1CCOCC1	0	1%	-4%	?	-21%	?
CC1CCN(C(=O)CSc2ccc(-c3cccnc3)nn2)CC1	1	2%	-2%	-1%	28%	-11%
CCN1CCN(C(=O)c2cn(CCOC)c(=O)c3c2c2ccccc2n3C)CC1	-2	1%	-1%	?	-22%[7.66 µM]	3%
O=C(NCc1cccnc1)C(=O)NCC(c1ccco1)N1CCN(c2ccccc2F)CC1 (stereo not given)	0	4%	-1%	18µM*	-19%	-3%
CCN(CC)c1cc(C)c(/C=C/c2ccnc3ccccc23)cc1C	.	.	.	-4%	.	.
COc1ccc2c(/C=C/c3cc[n+](C)cc3)c[nH]c2c1	28	-1%	.	0%	-51%	?
COC(=O)C1CCN(C(=O)COC(=O)Cc2c[nH]c3ccccc23)CC1	0	-1%	8%	32µM*	-9%	0%
CCc1ccc(S(=O)(=O)c2n[nH]n3c2nc(=O)c2ccccc23)cc1	1	5%	9%	32µM*	-10%	-4%
CC(C)c1ccc(NC(=O)CSc2nnc(-c3ccccn3)n2C)cc1	0	-2%	0%	28µM*	13%	-4%
COC(=O)[C@H](C)[C@H](CC(C)C)NC(=O)[C@H](C)[C@H](CC(C)C)NC(=O)c1ccccn1	.	.	.	.	.	-2%
O=C(O)c1ccccc1/C=N/NC(=O)c1cc(-c2ccco2)nc2ccccc12	6	3%	25µM*	.	12%	?
CCC1=C2CC[C@H]3C(=O)N(c4ccccc4)C(=O)[C@H]3[C@H]2[C@@]2(C)C(=O)N(Cc3ccccc3)C(=O)N2C1=O	.	.	0%	.	.	.
CCN(CC)c1ccc(NC(=O)CN2CCN(S(=O)(=O)c3cc(Cl)ccc3OC)CC2)cc1	-4	-9%	-7%	0%	-20%	2%
Cc1cccc(NS(=O)(=O)c2ccc(C3CCCCC3)cc2)n1	-3	0%	3%	22µM*	-22%	0%
Cc1ccc(-c2nc3cc(N)ccc3o2)cc1	-3	0%	2%	-8%	20%[7.66 µM]	-3%
CCOC(=O)c1c(-c2ccccc2)[nH]c2ccc(O)cc12	4	-1%	0%	32µM*	-24%	-3%
COC(=O)N1C(/C=C/c2ccc3c(c2)OCO3)=Cc2ccccc2C1CC(C)=O (stereo not given)	.	.	-4%[11.5 µM]	.	.	.
O=[N+]([O-])c1cc(S(=O)(=O)N2CCCC2)ccc1N/N=C1/CCCc2ccccc21	0	4%	-4%	16µM*	15%	-1%
COc1ccc(OC)c(/C=N/NC(=O)c2csc3ccccc23)c1	5	-1%	5%	32µM*	-5%	4%
Cc1cc(C)n(-c2nc3ccccc3[nH]c2=O)n1	-3	0%	7%	28µM*	24%	-4%
Cc1ccc(SCC(Cc2ccccc2)N2CCN(C)CCC2=O)cc1 (stereo not given)	.	.	.	.	.	-10%
Cc1ccc(S(=O)(=O)c2c(N)n(/N=C/c3ccco3)c3nc4ccccc4nc23)cc1C	0	2%	?	14µM*	12%	28%
